Assay outcomes from PubChem BioAssay.
Compounds with a hit are over-represented: about 3.4% of the library has one in this group of screens.
ADAM10 inh: inhibits human ADAM10; 0.62% of 370,000 active; inhibition, % at 7 µM; AID 720582; recombinant ADAM10, EDANS/DABCYL FRET peptide cleavage, 3 h;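 active = inhibition above a per-campaign cutoff equal to the mean of compounds falling between control-based bounds plus 3 SD, cut at about 20% in these data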;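 note: 0% = DMSO wells while the 100% control is not disclosed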
PLC-beta3 inh: blocks human PLC-beta3 enzyme activity. Purified PLC-beta3, fluorogenic substrate, fluorescence. inhibition, % at 12.2 µM. 0.18% of 370,000 active; in the data active = inhibition above about 11%;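 note: 0% = median of compound wells on plate and 100% = full blocker control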
PLC-gamma1 inh: blocks human PLC-gamma1 enzyme activity; P19174; purified PLC-gamma1, fluorogenic substrate, fluorescence; inhibition, % at 12.2 µM; 0.84% of 370,000 active
KLK7 zymogen act: activates the human kallikrein-7 zymogen. P49862. purified proKLK7, EDANS-DABCYL substrate fluorescence; 100% is mature enzyme control, 0% vehicle. activation, % at 7 µM. 0.9% of 370,000 active. AID 652039;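 active = activation above the mean of all tested compounds plus 3 SD, computed per campaign excluding outliers beyond control limits, cut at about 13% in these data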
sPLA2-III inh: Inhibits HGIII-sPLA2 liposome hydrolysis, primary screen. Q9NZ20. QFRET BODIPY PC-A2 liposome hydrolysis, fluorescence. inhibition, % at 12.2 µM. 0.56% of 370,000 active. AID 743126;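 active = inhibition above mean plus 3 SD of compounds lying within the high and low control bounds, cut at about 19% in these data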;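 note: 0% = median of test compound wells and 100% = no enzyme DMSO wells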
Target sequence (Q9NZ20 whole entry, looked up): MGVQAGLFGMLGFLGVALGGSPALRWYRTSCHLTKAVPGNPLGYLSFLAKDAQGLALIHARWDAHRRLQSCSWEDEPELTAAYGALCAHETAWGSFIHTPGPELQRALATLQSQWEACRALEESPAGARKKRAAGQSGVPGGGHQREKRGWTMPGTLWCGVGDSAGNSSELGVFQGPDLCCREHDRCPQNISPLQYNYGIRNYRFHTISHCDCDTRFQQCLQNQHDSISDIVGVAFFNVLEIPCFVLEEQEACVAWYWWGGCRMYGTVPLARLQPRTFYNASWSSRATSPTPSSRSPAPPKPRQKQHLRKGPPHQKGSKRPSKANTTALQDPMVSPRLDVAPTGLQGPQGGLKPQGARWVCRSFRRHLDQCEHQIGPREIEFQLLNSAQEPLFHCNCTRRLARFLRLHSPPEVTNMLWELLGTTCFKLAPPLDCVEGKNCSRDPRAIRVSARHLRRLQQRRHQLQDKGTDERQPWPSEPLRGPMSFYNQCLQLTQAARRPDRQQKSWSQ
ADAM17 inh: inhibits human ADAM17. P78536. recombinant ADAM17, EDANS/DABCYL FRET peptide cleavage. inhibition, % at 6.95 µM. 0.83% of 370,000 active. AID 720648;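 active = inhibition above the mean of compounds lying between control limits plus 3 SD, set per campaign, cut at about 8.5% in these data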;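 note: 0% = DMSO-only wells as the low control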
PLCg1 ctr: inhibits human PLC-gamma1 in PLC-beta3 counter-screen; shares compounds with PLC-gamma1 inh; 3.1% of 3,300 active; AID 743258; purified PLC-gamma1, fluorogenic substrate, fluorescence; inhibition, % at 12.3 µM
PLCb3 confirm: confirmation of human PLC-beta3 inhibitors; shares compounds with PLC-gamma1 inh; purified PLC-beta3, fluorogenic substrate fluorescence; inhibition, % at 12.3 µM; 1% of 3,300 active; in the data active = inhibition above about 11%
The depositor's hits bear a star; i = inactive; · = no result shown; ! = a repeat was not active. Cut-off read from the data, not from the text of the source, unless noted: active = inhibition above about 9.5%; inactive = the rest.

SMILES | ADAM10 inh | PLC-beta3 inh | PLC-gamma1 inh | KLK7 zymogen act | sPLA2-III inh | ADAM17 inh | PLCg1 ctr | PLCb3 confirm
Cc1ccc(SCCNC(=O)C(C)C)cc1 | 7 | 5 | 9.7* | 1 | 4 | -1 | -12 | -2
Cc1[nH]n(-c2ccccc2)c(=O)c1-c1ccc(Cl)cc1 | 7 | 2 | 2 | 0 | 5 | 2 | · | ·
c1csc(C(c2nnnn2C2CCCCC2)N2CCN(c3nc4ccccc4s3)CC2)c1 (centres undefined) | 1 | 6 | 11* | 1 | 3 | 0 | -1 | 1
CCCN(CCC)c1cc(=O)nc2ccccn12 | -11 | -22 | -14 | 0 | 6 | -5 | · | ·
CC(C)(C)c1ccc2c(c1)OC(C(=O)N/N=C\c1ccc(-c3cccc(C(=O)O)c3)o1)CO2 (centres undefined) | -37 | -16 | -11 | 2 | -15 | -13 | · | ·
CC(=O)N(Cc1cccnc1)c1cccc(-c2nc3ccccc3s2)c1 | -4 | -3 | 9.8* | 0 | 5 | -2 | -5 | -6
COc1ccccc1-c1cc(C(=O)Nc2ccc(F)cc2F)no1 | 5 | 5 | 12* | 1 | 3 | 4 | -118 | -105
O=C1c2ccccc2C(=O)N1CCCCN(C(=O)c1ccc([N+](=O)[O-])cc1)c1ccc(Cl)cc1 | 19 | 3 | 12* | 1 | -21 | 4 | 4 | 2
C[C@@H]1CN([C@@H](C)CO)C(=O)c2cc(Br)cnc2O[C@@H]1CN(C)Cc1ccccn1 | -6 | -3 | 1 | 0 | 6 | -4 | · | ·
CN(C)CCCn1cnc2c1c(=O)[nH]c(=O)n2Cc1ccccc1 | 6 | -10 | 4 | 0 | 19 | -5 | · | ·
COc1ccc(S(=O)(=O)N2CCC(C(=O)NCCC(=O)Nc3nccs3)CC2)cc1 | -7 | 5 | 5 | 0 | 15 | -6 | · | ·
CCCOc1ccc(/C(O)=C2/C(=O)C(=O)N(CCCn3ccnc3)C2c2cccnc2)cc1 (centres undefined) | 6 | -2 | -1 | 1 | 0 | 0 | · | ·
Cn1c(=O)[nH]c(=O)c2c1ncn2CCN1CCOCC1 | 11 | 11* | 5 | 0 | 7 | 5 | -4 | -4
Cc1ccc(N2C(=O)CS/C2=C(\C(Cl)=C(Cl)Cl)[N+](=O)[O-])cc1 | -5 | -4 | 0 | -1 | 1 | 2 | · | ·
O=S(=O)(c1cccc(C(F)(F)F)c1)N1CCC(O)(c2cccnc2)CC1 | 7 | 5 | -1 | 1 | 6 | 0 | · | ·
O=C(Nc1nc(-c2ccccc2)cs1)c1cccnc1 | 1 | 0 | 2 | 0 | -1 | 2 | · | ·
O=[N+]([O-])c1ccc(NCc2ccncc2)cc1 | 9 | 1 | 13* | 0 | -2 | 6 | -6 | -5
CC(=O)N1CCN(C(=O)c2ccc(C(=O)c3ccccc3)cc2)CC1 | -2 | -2 | -1 | 0 | 0 | 1 | · | ·
O=C(c1ccco1)N1CCN=C1SCc1ccccc1Cl | -11 | 17* | -2 | 0 | 4 | -3 | -1 | 1
CCOC(=O)CCc1c(C)c2ccc(OCC)c(C)c2oc1=O | -190 | -16 | -13 | -1 | -2 | -64 | · | ·
O=C(c1cc(C2CC2)nn1-c1ccccc1)N1CCN(Cc2c(F)cccc2Cl)CC1 | -7 | -6 | 0 | 0 | -3 | 0 | · | ·
CSc1nc(=O)n(CCC#N)nc1SC | -3 | 12* | 1 | -1 | 3 | 5 | 1 | 4
CN1CCN(CCC(=O)N/N=C/c2ccccn2)CC1 | 0 | 3 | 10* | 0 | 4 | -4 | 4 | -5
O=C(CSc1n[nH]c(=O)n1-c1ccccc1)Nc1ccccc1 | 3 | 9 | 15* | 0 | 9 | 4 | -10 | -4
Cc1ccc(C(=O)COC(=O)c2c(C)cc(=O)oc2C)cc1[N+](=O)[O-] | 7 | 12* | 7 | 0 | -27 | 8 | -5 | -2
SMILES | ADAM10 inh | PLC-beta3 inh | PLC-gamma1 inh | KLK7 zymogen act | sPLA2-III inh | ADAM17 inh | PLCg1 ctr | PLCb3 confirm
O=C(CN1CCN(Cc2ccccc2)CC1)Nc1ccc(Cl)cc1 | 11 | 1 | 5 | 0 | -3 | 1 | · | ·
CCCNC(=O)c1ccc(CN2CCc3ccccc3C2)cc1 | 6 | 0 | 1 | 0 | 5 | -4 | · | ·
CCOC(=O)c1c(C)n(-c2ccc(C)cc2)c2c(CC(C)=O)c(Br)c(OC)c(O)c12 | 11 | 7 | 10* | 0 | 10 | 5 | -5 | -3
C[N+]1(C)CCC(OC(=O)C(O)(c2ccccc2)C2CCCC2)C1 (centres undefined) | 0 | 5 | 10* | 0 | 12 | -6 | -3 | 2
O=C(CCCN1C(=O)/C(=C/c2ccco2)SC1=S)Nc1cccc(C(=O)O)c1 | -5 | -12 | 11* | 0 | -23 | -1 | 9 | -14
COC(=O)C1=C(C(=O)OC)[C@@H]2N(C)c3ccc(OC)cc3[C@@]23C[C@@H](C(=O)OC)N(C(=O)CC(C)C)C3=N1 | 8 | 7 | 9.6* | 0 | 7 | 1 | -4 | 1
CC(C)CCNC(=O)COc1ccc2c3c(c(=O)oc2c1)CCC3 | -160 | -25 | -14 | -5 | -3 | -49 | · | ·
CCCCc1c(O)nc2sc3cc(OC)ccc3n2c1=O | 8 | 3 | 4 | 1 | 1 | 1 | · | ·
CNC(=S)NNc1nc(-c2ccccc2)c2cc(Cl)ccc2n1 | 0 | -12 | -1 | 2 | 13 | -2 | · | ·
O=C(Cc1ccc(NC2=NC3CS(=O)(=O)CC3S2)cc1)NCc1ccc(Cl)cc1 (centres undefined) | 8 | 1 | 11* | 0 | 4 | 2 | -2 | -1
O=C(NC1CCCCCC1)C1CCN(S(=O)(=O)c2cnc[nH]2)CC1 | -1 | 2 | -2 | 0 | -8 | -1 | · | ·
O=c1c2cc(Br)ccc2[nH]c(=S)n1Cc1cccnc1 | 3 | 1 | 2 | 1 | 7 | -2 | · | ·
O=C(N[C@H](C(=O)N1CCC[C@H]1C(=O)NCCc1ccccc1Cl)C1CCCCC1)c1cccs1 | 9 | 8 | 9.9* | 0 | -13 | 3 | 2 | -4
CC(C)C[C@@H]1COc2cccc(NC3CC3)c2S(=O)(=O)N1 | -6 | 0 | 0 | 0 | -5 | 0 | · | ·
COC(=O)Nc1ccc(S(=O)(=O)N2CCC(C(=O)NC3CCCCC3)CC2)cc1 | 0 | 2 | 0 | 0 | 0 | -1 | · | ·
